Source: PubChem BioAssay (Tox21)
Values joined by “and” are separate entries in the source; they are usually repeats but may differ in a detail not shown here. Equal values may be shown once. Records with an inconclusive call do not appear. Entries that show only a call come without a potency. A structure can be active in one record and inactive in another. Active and inactive are the calls of the source. Calls come from the whole dose curve; as a rule, active = well fitted activation curve with a large enough effect in the repeat runs; inconclusive = weak or mixed curves; inactive = flat fitted curve, though single readings scatter.
Potency is the fitted concentration of half-maximal effect.

Test: A CellTox Green Cytotoxicity Assay to monitor cytotoxicity in HEK293 cells - 8 hour (AID 1224884); note: nearly all actives have a fitted effect of over 35% in size
Conditions: CellTox Green fluorescence; series mostly up to 76.8 µM
Source text: National Center for Advancing Translational Sciences [NCATS]
NIH Chemical Genomics Center [NCGC]
U.S. Environmental Protection Agency [EPA]
National Institutes of Environmental Health Sciences [NIEHS]
National Toxicology Program [NTP]
Cell-based models are critical for drug discovery. Determining the natural cytotoxic effects resulting from test compounds is an essential research activity. A CellTox Green Cytotoxicity Assay to monitor cytotoxicity in real time of continues cell culture during 40 hours of the compound treatment was used to screen Tox21 10K library compounds in Hek293 cells. CellTox Green Cytotoxicity Assay is a nonlytic, homogeneous, biofluorescent method to measure cytotoxicity in cell culture after experimental manipulation. The assay system uses a proprietary asymmetric cyanine dye that is excluded from viable cells but preferentially stains the dead cell's DNA. […] Viable cells produce no appreciable increases in fluorescence. Therefore, the fluorescence signal produced by the binding interaction with dead cell DNA is proportional to cytotoxicity.
The mixture of Hek293 cell suspension and reagents were dispensed at 600cells/6 ul/well in 1536-well tissue culture treated black solid bottom plates using a Multidrop dispenser. After the assay plates were incubated at a 37 C/5% CO2 incubator for 5 hours, 23 nL of compounds dissolved in DMSO, positive and negative controls was transferred to the assay plate by a pintool work station. The plates were incubated at 37 C for 40 hours. The fluorescence intensity were measured at 0h, 8h, 16h, 24h, 32h and 40h time points using ViewLux plate reader during compound treatment.
In the case of `CSc1nc(NC(C)C)nc(NC(C)C)n1`, the Potency is reported as “inactive”. In the case of `O=[N+]([O-])c1ccc(Nc2ccccc2)cc1`, the Potency is reported as “inactive”. With `COP(=S)(OC)Oc1ccc(Sc2ccc(OP(=S)(OC)OC)cc2)cc1` the Potency was “inactive”. With `CC(C)(C#N)N=NC(C)(C)C#N` the Potency was “inactive”. With `O=C1C(Cl)=C(Cl)C(=O)c2ccccc21` the Potency was 27.6 µM (active) and inactive. In the case of `CCNCC`, the Potency is reported as “inactive”. With `N#CCCCCC#N` the Potency was “inactive”. With `N#CC(c1ccccc1)c1ccccc1` the Potency was “inactive”. In the case of `CCOP(=O)(OCC)OCC`, the Potency is reported as “inactive”. For `CCC[CH2][Sn]([Cl])([CH2]CCC)[CH2]CCC`, the Potency was 6.18 µM (active) and 7.76 µM (active). With `OCCOCCO` the Potency was “inactive”. For `CNC(=S)S`, the Potency was “inactive”. For `NC(=O)CN1CCCC1=O`, the Potency was “inactive”. For `CC1(C)C(C(=O)OC(C#N)c2cccc(Oc3ccccc3)c2)C1(C)C` (stereo not given), the Potency was “inactive”. With `CCCCC(C#N)(Cn1cncn1)c1ccc(Cl)cc1` (stereo not given) the Potency was “inactive”. For `CC[n+]1c(-c2ccccc2)c2cc(N)ccc2c2ccc(N)cc21`, the Potency was “inactive”. In the case of `CC(C)Nc1nc(Cl)nc(NC(C)C)n1`, the Potency is reported as “inactive”. In the case of `COP(=S)(OC)Oc1ccc(S(=O)(=O)N(C)C)cc1`, the Potency is reported as “inactive”. For `COc1ccc(C=O)cc1OC`, the Potency was “inactive”. In the case of `CCCCOCCOC(C)=O`, the Potency is reported as “inactive”. In the case of `O=NN(c1ccccc1)c1ccccc1`, the Potency is reported as “inactive”. For `N#Cc1cccnc1`, the Potency was “inactive”. For `CC(C)=CC1C(C(=O)OCN2C(=O)C3=C(CCCC3)C2=O)C1(C)C` (stereo not given), the Potency was “inactive”. With `Oc1ccc(Cl)cc1Cc1ccccc1` the Potency was “inactive”. In the case of `O=C(O)CF`, the Potency is reported as “inactive”. In the case of `Brc1ccc(Br)cc1`, the Potency is reported as “inactive”. With `CCOP(=O)(O)OCC` (tested in a mixture with another compound) the Potency was “inactive and 54.5 µM (active)”. For `S=c1[nH]c2ccccc2[nH]1`, the Potency was “inactive”. For `CCCCSP(=O)(SCCCC)SCCCC`, the Potency was “inactive”. For `CC(C)Nc1ccc(Nc2ccccc2)cc1`, the Potency was “inactive”. For `CC(C)=CC1C(C(=O)OCc2cccc(Oc3ccccc3)c2)C1(C)C` (stereo not given), the Potency was “inactive”. With `CS(=O)(=O)NC(=O)c1cc(Oc2ccc(C(F)(F)F)cc2Cl)ccc1[N+](=O)[O-]` the Potency was “inactive”. For `CC(C)(c1ccc(OCC2CO2)cc1)c1ccc(OCC2CO2)cc1` (stereo not given), the Potency was “inactive”. For `CNC(=O)Oc1cccc2c1OC(C)(C)C2`, the Potency was “inactive”. In the case of `CCCCCCCCCCCCCl`, the Potency is reported as “inactive and 19.5 µM (active)”. In the case of `COc1ccc(O)c(C(C)(C)C)c1`, the Potency is reported as “inactive”. In the case of `CCOP(=S)(OCC)SCSC(C)(C)C`, the Potency is reported as “inactive”. For `C=CC(Cl)CCl` (stereo not given), the Potency was “inactive”. In the case of `O=C1CCCO1`, the Potency is reported as “inactive”. In the case of `O=P(OCCCl)(OCCCl)OCCCl`, the Potency is reported as “inactive”.
